Source: PubChem
In the library only some 5.4% were active in any assay of this set; here they are far more common.
CSC inhib – cancer stem cell viability inhibitors, primary screen, luminescence. cancer stem cell-like cells viability. inhibition, % at 7.5 µM. 300,000 compounds, 1.1% hits. AID 2717, 2010; in the data active means inhibition above about 75%; inconclusive means no clear call, values can overlap the other calls; tested in HMLE shEcad cells
Beta apoptosis – inhibitors of cytokine-induced beta cell apoptosis, primary screen, luminescence. INS-1E cytokine-induced death, ATP luminescence, 48 h; percent of positive-control rescue, neutral wells zero. protection from apoptosis, % (test concentration not listed). 300,000 compounds, 0.8% hits. AID 435005, 2010;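 active means Every replicate reaches about 75%, or at least half do and their mean reaches it too, limit read from the data; inconclusive means At least half of replicates reach the limit but their mean does not; inactive means Under half of replicates reach the limit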;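 further: 0% = cytokine-treated negative control wells and 100% = positive control rescue; higher means more ATP so stronger rescue from cytokine killing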
Mdm2-MdmX inh – inhibitors of human Mdm2-MdmX association, primary screen, cell-based, luminescence, split luciferase, SaOS-2, uHTS; 330,000 compounds, 3% hits; SaOS-2 split-luciferase Mdm2/MdmX complementation; Protein Mdm4 (Homo sapiens) + E3 ubiquitin-protein ligase Mdm2 (Homo sapiens), …; inhibition, % at 8 µM;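 active means inhibition of at least 50% at 8 µM in the primary screen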
Calb FLC – C. albicans growth inhibition with fluconazole, primary screen, CaCi-2 strain, Alamar Blue fluorescence | AID 1979, 2009 | C. albicans CaCi-2 (fluconazole-resistant clinical isolate) + fluconazole, 48 h | growth inhibition, % (concentration not given with the values) | 300,000 compounds, 0.57% hits;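 active means growth inhibition above about 58% in most replicates, limit read from the data, passing the limit was not always enough; inconclusive means exactly half the replicates above a set limit; inactive means most replicates below a set limit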;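 further: all wells also contain fluconazole at 8 µg/ml as a sub-toxic cotreatment; 0% = median of DMSO wells and 100% = median of geldanamycin control wells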
MPTP inh – mitochondrial permeability transition pore inhibitors, primary screen, biochemical, isolated mouse mitochondria, absorbance; Ca2+ swelling absorbance, 30 min; inhibition, % at 10 µM; 360,000 compounds, 1.4% hits; AID 602449, 2012;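 active means inhibition of 50% or more, scaled per plate between neutral and stimulator controls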;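 further: 0% = DMSO wells given calcium and 100% = 1 mM EGTA wells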
SKKanGAS inh – S. pyogenes SKKanGAS growth inhibitors in kanamycin, primary screen, streptokinase expression inhibitor project, SKKanGAS strain, BacTiter-Glo luminescence; inhibition, % at 7.5 µM; 6 h; 300,000 compounds, 1.3% hits;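 active means mean replicate score, as percent of positive control median, at least 50; inconclusive means mean below 50 but one replicate at or above 50; inactive means mean and every replicate below 50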;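 further: strain carries kanamycin resistance gene driven by streptokinase promoter and grows in 40 µg/ml kanamycin; loss of luminescence reflects streptokinase promoter inhibition or plain growth inhibition; 0% = median of DMSO wells and 100% = positive control at its reference dose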
Mdm2-MdmX conf – Mdm2-MdmX complex disruptors, retested hits, confirmation, luminescence, single concentration | shares compounds with Mdm2-MdmX inh | Mdm2-MdmX binding, luminescent assay | inhibition, % at 8 µM | 10,000 compounds, 55% hits; in the data active means inhibition above about 40%
FLuc counter – full-length luciferase signal inhibition, confirmation, counter-screen for Mdm2/MdmX interaction inhibitor project, cell-based, single concentration, SaOS-2. shares compounds with Mdm2-MdmX inh. SaOS-2 full-length luciferase counterscreen, luminescence. inhibition, % at 8 µM. 6,200 compounds, 77% hits. AID 504607, 2011;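 active means mean inhibition at 8 µM reaching about 37%, which flags the compound as non-specific, limit read from the data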;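 further: p53-null SaOS-2 cells with luciferase driven by a doxycycline-inducible promoter; compound on cells about two nights before reading with doxycycline added after day one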
An asterisk follows results filed as active; ? = inconclusive; / = no result given.

SMILES	CSC inhib	Beta apoptosis	Mdm2-MdmX inh	Calb FLC	MPTP inh	SKKanGAS inh	Mdm2-MdmX conf	FLuc counter
Cc1cccc(N(C)S(=O)(=O)c2ccc(-c3cnc(C4CC4)o3)cc2)c1	78*	54	74*	4	0	2	59*	103*
CC(=O)c1cccc(NC(=S)N2CCN(CCN3C(=O)c4cccc5cccc(c45)C3=O)CC2)c1	4	48	65*	-17	-1	6	-29	/
COc1ccccc1NC(=O)CC(c1ccc(OC(C)C)cc1)c1ccccc1OC (configuration not stated)	28	4	10	3	2	25	/	/
CC1(C)Cc2cccc(OCC(=O)Nc3ccc(OCC(N)=O)cc3)c2O1	0	2	-6	-11	0	-6	/	/
Cc1ccccc1OCCC(=O)Nc1ccccc1C(=O)NC1CC1	-10	-1	9	-2	1	-9	/	/
O=C(O)c1cc(S(=O)(=O)Nc2ccc3c(c2)OCCO3)c(Cl)cc1Cl	10	-4	55*	1	-2	0	42*	67*
COc1ccc(C(=O)O/N=C(\N)Cc2ccc([N+](=O)[O-])cc2)c(OC)c1	-3	5	86*	-7	1	5	68*	90*
O=C(COc1ccc(Cl)cc1)Nc1cccc(-c2ccc(N3CCOCC3)nn2)c1	/	22	-71	-5	1	43	/	/
Brc1ccc2[nH]c3c(N4CCc5ccccc5C4)ncnc3c2c1	80*	61	69*	-5	/	86*	20	/
COc1cc(-c2nc(-c3ccccc3)c(-c3cccs3)[nH]2)cc(OC)c1OC	78*	41	76*	2	2	1	40*	100*
CC1=CC(C)(C)N(S(=O)(=O)c2ccc(F)cc2)c2ccccc21	/	-3	31	13	2	5	/	/
O=C(CSc1nc(-c2ccccc2)cs1)Nc1nccs1	8	-3	59*	112*	2	-5	-7	/
CS(=O)(=O)c1ccc(C(=O)Nc2ccccc2N2CCOCC2)c(Cl)c1	-20	-2	9	12	-1	-8	/	/
Cc1cc(N/N=C/c2ccc(Cl)cc2Cl)nc(NCc2ccccc2)n1	?	/	71*	21	15	92*	31	/
CC(C)Oc1ccc(C(=O)Nc2nc3ccccc3[nH]2)cc1	42	46	69*	12	-1	55*	67*	46*
CC(=O)Oc1cc2c(C(=O)NCCCN3CCOCC3)c(C)oc2c2ccccc12	-16	/	51*	-2	3	9	12	/
N#CCSc1nc2c(sc(=S)n2Cc2ccco2)c(=O)n1-c1ccc(F)cc1	6	9	61*	3	0	19	58*	32
CCN(C(=O)CSc1ccc2ccccc2n1)C1CCS(=O)(=O)C1 (configuration not stated)	-5	-6	-12	-3	0	12	/	/
CC(CN1CCOCC1)OC(=O)c1ccccc1Br (configuration not stated)	/	4	-1	-3	1	-6	/	/
Cc1cc(C(=O)NC2CCCc3c2cnn3-c2ccc(C)c(C)c2)nc(C)n1 (configuration not stated)	26	-14	4	22	0	17	/	/
Clc1ccc(-c2nc(CSc3ccccn3)cs2)cc1	/	/	/	/	-1	/	/	/
CN(C)S(=O)(=O)c1ccc(NC(=O)/C=C/c2ccccc2Cl)cc1	-1	0	-3	8	30	-6	/	/
CCOc1cc(NC(=S)NCC(C)C)c(OCC)cc1NC(=O)c1ccco1	-8	0	0	-5	0	-8	/	/
COc1ccc(CNC(=O)c2c(N)n(CCCN3CCOCC3)c3nc4ccccc4nc23)cc1	83*	42	56*	8	-3	14	26	/
CNC(=S)Nc1ccc(-c2nc3ccc(C)cc3s2)cc1	10	6	-230	41	2	-16	/	/
SMILES	CSC inhib	Beta apoptosis	Mdm2-MdmX inh	Calb FLC	MPTP inh	SKKanGAS inh	Mdm2-MdmX conf	FLuc counter
CC(C)C[C@H]1CNC(=S)N1C[C@H]1CCCN1C[C@H](Cc1ccc(O)cc1)N1C[C@H](CC(C)C)N(CC2CCCCCC2)C1=S	/	/	/	/	1	/	/	/
Cc1nc2c(sc3nc(N4CCOCC4)c4c(c32)CC(C)(C)OC4)c(-c2ccc(Cl)cc2)c1C(=O)O	40	8	64*	-3	5	28	32	/
COc1cc(C(CCN2CCOCC2)c2c(OC)cc(OC)c3c(-c4ccccc4)cc(=O)oc23)cc(OC)c1OC (configuration not stated)	/	/	31	/	-2	/	/	/
O=c1[nH]c2cc3c(cc2cc1C(c1nnnn1Cc1ccccc1)N1CCCc2ccccc21)OCO3 (configuration not stated)	-5	/	100*	6	/	-8	10	/
O=[N+]([O-])c1ccc(Sc2nnnn2-c2ccccc2)nc1	/	/	61*	-1	/	-6	47*	79*
[O-][n+]1cccc2c(Br)cc(Br)c(O)c21	8	7	51*	109*	2	76*	25	/
Cc1cc(C)nc(SCC(=O)N/N=C/c2cccnc2)n1	-5	-3	22	-20	-1	-1	/	/
COc1cc(C(=O)Nc2ccccc2C(=O)Nc2ccccn2)cc(OC)c1OC	54	8	63*	9	0	-3	52*	47*
O=C(CCCN1C(=O)/C(=C\c2cccs2)SC1=S)Nc1cccnc1	-4	-7	78*	0	2	-5	80*	25
O=C(c1ccc(Cl)cc1)c1cc([N+](=O)[O-])ccc1N1CCOCC1	52	32	65*	?	-2	3	52*	81*
CN[C@H]1CC[C@@H](c2ccc(Cl)c(Cl)c2)c2ccccc21	/	/	69*	15	/	5	16	/
COc1ccc(NS(=O)(=O)c2cc(NC(=O)c3ccccc3)ccc2N2CCOCC2)cc1	29	10	60*	/	-1	/	32	/
O=C(Nc1cc(S(=O)(=O)N2CCCCC2)ccc1N1CCCCC1)c1ccncc1	-11	9	2	-1	1	0	/	/
O=c1[nH]c(SCc2cccc(Cl)c2)nc2ccccc12	17	-6	17	-26	2	/	/	/
